Hits are enriched below; roughly 28% of the tested compounds scored in any of these assays.
CYP2C19 inhib = blockers of cytochrome P450 2C19 activity – biochemical, luminescence, ADME assay, primary screen. P33261. CYP2C19 Supersomes, luciferin-H EGE luminescence, 30 min. inhibition, % at 5 µM. 96,000 tested, 21% active;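 active = CYP2C19 inhibition above a set limit at 5 µM in the primary screen, cut at about 50% in these data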;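 also: plate controls were negative control wells for no effect and 2.5 mM tranylcypromine positive control for full effect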
CYP2C9 activ = human CYP2C9 activators, primary screen, biochemical, luminescence; Cytochrome P450 2C9 (Homo sapiens), P11712; activation factor at 5 µM; recombinant CYP2C9, luciferin-H conversion; hits give high values; factor 1 = untreated enzyme, 0 = blocked; 96,000 tested, 1.4% active;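 active = activation factor of 2 or more for CYP2C9 at a 5 µM dose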;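 also: 0 = sulfaphenazole-blocked wells and 1 = vehicle-only wells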
PTK2B oligo ant = antagonists of Pyk2 self-association, primary screen, Q293 cells, FERM NanoBiT luminescence, HTS; Protein-tyrosine kinase 2-beta (Homo sapiens), Q14289; hits give low values; z-score (the deposit names both 25 µM and 10 µM); 99,000 tested, 0.83% active; AID 1347419, 2020;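 active = Z-score of -3 or lower, scaled per plate to the spread of control and sample wells; inactive = z-score above -3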;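 also: negative z-score means lost luminescence so less FERM oligomerization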
CYP2C9 inhib = blockers of cytochrome P450 2C9 activity – biochemical, luminescence, ADME assay, primary screen; P11712; CYP2C9 Supersomes, luciferin-H conversion; inhibition, % at 5 µM; 96,000 tested, 20% active; AID 777, 2007;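 active = blocking of liver enzyme CYP2C9 beyond about 50% at 5 µM, limit read from the data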
CYP2C19 act = human CYP2C19 activators, primary screen, biochemical, luminescence; Cytochrome P450 2C19 (Homo sapiens), P33261; recombinant CYP2C19, luciferin-H EGE luminescence; hits give high values; 0 = fully inhibited enzyme, 1 = untreated enzyme; activation factor at 5 µM; 96,000 tested, under 10 active; AID 1025, 2008;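 active = activation factor of at least 2 at 5 µM in the primary screen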;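 also: 0 = wells with 2.5 mM tranylcypromine and 1 = vehicle-only wells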
* hit, by the source's call; nt = no result shown.

SMILES | CYP2C19 inhib | CYP2C9 activ | PTK2B oligo ant | CYP2C9 inhib | CYP2C19 act
COc1ccc(C(=O)Nc2nc(-c3ccc([N+](=O)[O-])cc3)c(-c3ccccc3)s2)cc1 | nt | nt | -0.22 | nt | nt
c1ccc2c(-n3cccn3)cccc2c1 | 23.0 | 1.1 | -0.18 | -6.8 | 0.8
CC(C)c1nc2sc3c(NCc4ccccc4)ncnc3c2c2c1COC(C)(C)C2 | -9.9 | 1 | -1.31 | -4.0 | 1.1
CCC(C)NC(=O)c1cnn2c1NC(c1ccc3c(c1)OCO3)CC2C(F)(F)F (stereo not drawn) | -0.8 | 1 | -0.96 | 1.7 | 1
Cc1ccc(S(=O)(=O)NC(=O)Nc2nnc(C)s2)cc1 | 5.8 | 1 | -1.14 | 3.3 | 0.9
COC(=O)C1=C(C)N=C2SC(C)C(=O)N2C1c1ccc(C(=O)OC)cc1 (stereo not drawn) | 78.3* | 0.7 | -0.4 | 30.3 | 0.2
Cc1cc(C)n(-c2nnc(SCC(=O)NC3CCCC3)c3ccccc23)n1 | nt | nt | 0.8 | nt | nt
COc1ccc(CCNC(=O)C2(C)CCC(=O)N2Cc2ccc3c(c2)OCO3)cc1OC (stereo not drawn) | 53.7* | 1 | nt | -1.2 | 0.5
COc1ccc(C2C(C#N)=C(N)OC(C(C)(C)C)=C2C#N)cc1OC (stereo not drawn) | 60.6* | 0.1 | 0.4 | 90.2* | 0.4
COc1cccc(CNCCSc2nnnn2C)c1 | 71.2* | 1.1 | 1.64 | -10.7 | 0.3
CCCCNC(=O)c1onc(CSc2ccc(OC)cc2)c1C(=O)O | -11.7 | 0.2 | nt | 79.8* | 1.1
Cc1nc2sc(C(c3cccc(F)c3)N3CCC(O)CC3)c(O)n2n1 (stereo not drawn) | 0.4 | 1.1 | -0.46 | -10.7 | 1
CCc1nc(SCc2cccnc2)[nH]c(=O)c1C | 41.8 | 0.2 | 0.07 | 82.0* | 0.6
Cc1ccc(-c2nc(SCC(N)=O)c(C#N)c3c2CCCC3)cc1 | 64.6* | 0.6 | -1.33 | 38.5 | 0.4
COc1cc(Br)cc(-c2nc3c(c(=O)[nH]c(=O)n3Cc3ccccc3)n2C)c1O | 23.2 | 0.7 | -1.29 | 29.0 | 0.8
CS(=O)(=O)c1ccc2nc(NC3(C(F)(F)F)N=C4SCCN4C3=O)sc2c1 (stereo not drawn) | 5.7 | 0.1 | 2.07 | 92.2* | 0.9
Cc1cc(C)c2c(N)c(S(=O)(=O)Cc3ccccc3)sc2n1 | 99.1* | 3* | 0.34 | -196.6 | 0
Cc1ccc(S(=O)(=O)CC(=O)c2ccc(C(C)(C)C)cc2)cc1 | 41.1 | 0.9 | 3.98 | 13.1 | 0.6
CC1=C(C)/C(=N/OC(=O)c2cccc([N+](=O)[O-])c2)C=CC1=O | nt | nt | -0.46 | nt | nt
CCCCOc1ccc(-c2nnn(CC(=O)Nc3ncc(CC(=O)OCC)s3)n2)cc1 | 21.2 | 0.2 | 1.2 | 76.0* | 0.8
Cc1ccc(NC(=O)CS(=O)CC(=O)NCC2CCCO2)cc1 (stereo not drawn) | 1.7 | 0.9 | 0.9 | 10.9 | 1
CN(C)C(=O)C(=O)c1cccn1-c1ccccc1C#N | -1.7 | 1 | 0.35 | -1.0 | 1
CCN1C(=O)CC(Sc2ccccc2N)C1=O (stereo not drawn) | 54.1* | 0.6 | -0.34 | 41.3 | 0.5
CCCNC(=O)c1ccc(SC)cc1OC | 29.8 | 1 | -0.1 | 0.1 | 0.7
c1ccc(C2=Nc3ccccc3SC2c2nc3ccccc3[nH]2)cc1 (stereo not drawn) | 44.6 | 0.7 | nt | 33.5 | 0.6
SMILES | CYP2C19 inhib | CYP2C9 activ | PTK2B oligo ant | CYP2C9 inhib | CYP2C19 act
COC(=O)C1=C(N)OC2=C(C(=O)CCC2)C1c1cccs1 (stereo not drawn) | 33.6 | 0.8 | 0.31 | 22.9 | 0.7
O=C1c2ccccc2S(=O)(=O)N1CCOc1ccc(F)cc1 | 99.4* | 0.4 | -1.23 | 63.4* | 0
O=C(Nc1cccc2cccnc12)c1ccc(Br)o1 | 15.0 | 2.2* | -0.97 | -119.2 | 0.8
CC1(c2ccccc2)NC(=O)N(CC(=O)Nc2cccc(C#N)c2)C1=O (stereo not drawn) | 34.0 | 0.3 | 0.69 | 73.2* | 0.7
Cc1ccccc1OCCN1C(=O)NC2(CCc3ccccc32)C1=O (stereo not drawn) | 34.6 | 2* | -0.43 | -95.1 | 0.7
COc1cc(OC)cc(C(=O)Nc2cccc(N3CCCC3)c2)c1 | -0.8 | 0.9 | 0.19 | 5.8 | 1
O=C(c1ccccc1)c1cc(F)c(N2CCOCC2)cc1Cl | 59.3* | 1.2 | 0.98 | -16.8 | 0.4
COc1ccc(-n2c(NC(=O)c3ccco3)c(C#N)c3nc4ccccc4nc32)cc1 | 6.1 | 0.5 | 0.12 | 48.5 | 0.9
CCn1c(SCc2ccccc2)nnc1-c1cccs1 | nt | nt | -0.91 | nt | nt
CC(=O)Oc1ccc(CCC(C)OC(C)=O)cc1 (stereo not drawn) | 10.2 | 1 | 0.46 | 3.9 | 0.9
CCCCn1c(CN2CCN(c3cccc(Cl)c3)CC2)nc2c1c(=O)n(C)c(=O)n2C | 56.3* | 0.1 | 0.46 | 85.3* | 0.4
Cc1cc(C)nc(SCCC(=O)Nc2cccc3ccccc23)n1 | 44.8 | 2.5* | 0.07 | -145.5 | 0.6
COc1cc2c(cc1NC(=O)CN1C(=O)NC3(CCc4ccccc43)C1=O)oc1ccccc12 (stereo not drawn) | 2.2 | 0.6 | -2.32 | 38.4 | 1
c1ccc(OCc2nn3c(Cn4nnc5ccccc54)nnc3s2)cc1 | 24.7 | 0.9 | 0.31 | 8.1 | 0.8
O=P(O)(CCCCP(=O)(O)CCc1ccccc1)CCc1ccccc1 | -14.0 | 1.1 | nt | -11.8 | 1.1
CCC(C)Nc1c2c(nc3c(-c4ccccc4)c(C)nn13)CCC2 (stereo not drawn) | 4.4 | 0.7 | -1.13 | 28.1 | 1
c1ccc(-c2noc(-c3ccco3)n2)nc1 | 77.4* | 0.6 | -0.82 | 36.3 | 0.2
N#Cc1ccc(CSc2nnc(-c3cccs3)n2-c2ccccc2)cc1 | 92.6* | 0.1 | -2.69 | 92.0* | 0.1
CCOC(=O)c1c(-c2ccc(C)o2)csc1NC(=O)COC(=O)c1cccs1 | nt | nt | -0.12 | nt | nt
CC(C)C(=O)Nc1ccc(C(=O)NNC(=O)CCCOc2ccc(Cl)cc2Cl)cc1 | 7.2 | 0.6 | 3.23 | 39.5 | 0.9
c1ccc(CN2CCN(c3ncnc4nc[nH]c34)CC2)cc1 | 37.0 | 1 | nt | 3.5 | 0.6
C1=C(c2ccccc2)Nc2nnnn2C1c1cccs1 (stereo not drawn) | 28.9 | 0.7 | -0.52 | 27.6 | 0.7
Cc1ccc(-c2noc(-c3ccccc3Br)n2)cc1 | -7.0 | 1.3 | -0.99 | -26.8 | 1.1
CCCOC(=O)c1ccc(Oc2c(-c3ccc(OCC)cc3O)n[nH]c2C)cc1 | 84.1* | 0 | -1.99 | 98.4* | 0.2
COc1cc(/C=N/n2cnnc2)ccc1OC(=O)c1cccnc1 | 6.6 | 0.6 | 0.36 | 42.0 | 0.9
SMILES | CYP2C19 inhib | CYP2C9 activ | PTK2B oligo ant | CYP2C9 inhib | CYP2C19 act
CSc1cccc(NC(=O)c2nnn(Cc3ccccc3)c2N)c1 | 11.2 | 0.8 | -0.82 | 18.3 | 0.9
CN(C)S(=O)(=O)c1ccc2nnn(OCC(=O)NC34CC5CC(CC(C5)C3)C4)c2c1 | nt | nt | 0.08 | nt | nt
O=C(NCCOc1ccccc1)c1ncn[nH]1 | -4.0 | 1.1 | 1.13 | -9.8 | 1
Cc1[nH]nc(SCC(=O)N2CCCCC2)c1[N+](=O)[O-] | 64.6* | 0.5 | -0.7 | 48.4 | 0.4
Cc1ccc2nc(C(=O)O)c(C(=O)O)nc2c1 | -1.8 | 1 | 0.64 | 2.2 | 1
COc1cccc(CNn2cnnc2)c1OCc1ccccc1F | 75.5* | 0.7 | 0.6 | 30.4 | 0.2

Screens deposited in PubChem BioAssay by Sanford-Burnham Center for Chemical Genomics.
